# Bioassay records as filed in PubChem BioAssay.
# In the library only some 1.4% were active in any assay of this set; here they are far more common.
# PrPC TRFRET: reduces human prion protein on the cell surface | 370,000 tested, 0.43% active | inhibition, % at 13.8 µM | P04156 | AID 720596 | cell surface PrPC, TR-FRET read-out; in the data active = inhibition above about 24%; also: 0% = median of the test wells and 100% = reference compound wells
# Vc quorum ag: induces V. cholerae light production without autoinducers; V. cholerae BH1578 lux reporter, luminescence, 6 h; activation, % at 18.7 µM; 350,000 tested, 0.16% active; AID 588436; in the data active = activation mostly above about 9.7%, no sharp cut-off
# PriA SSB inh: blocks PriA binding to SSB C-terminal tail. 430,000 tested, 0.6% active. AlphaScreen SSBct-PriA binding, biotinylated peptide. inhibition, % at 33 µM; in the data active = inhibition mostly above about 37%, no sharp cut-off; inactive = mostly below about 20%;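 also: plate controls were negative control peptide for no effect and reference peptide for full effect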
# PrP 5UTR inh: inhibition of PrP 5' UTR reporter expression; cell-based PrP 5' UTR mRNA reporter, plate reader; inhibition, % (concentration not given with the values); 340,000 tested, 0.35% active; in the data active = inhibition above about 52%; also: 0 = median of the neutral control wells
# FadD28 FP inh: M. tuberculosis FadD28 bisubstrate binding inhibition | FadD28 bisubstrate probe binding, fluorescence polarization | inhibition, % at 12.5 µM | 360,000 tested, 0.22% active | AID 588549; in the data active = inhibition above about 8.5%, passing the limit was not always enough
# Active calls of the source: *; i = inactive; . = no result given; ! = not confirmed by another sample.
SMILES,PrPC TRFRET,Vc quorum ag,PriA SSB inh,PrP 5UTR inh,FadD28 FP inh
CCCN1C(=O)/C(=C\C=C2/Sc3ccccc3N2CCO)SC1=S,-1.3,-0.6,23.1,-10.2,0.2
COc1cc2sc(-c3ccccc3OC)c(-c3ccc(OCCN4CCCCC4)cc3)c2cc1OC,-15.2,-1.2,46.5*,-10.3,-2.2
COc1cccc(NC(=S)Nc2ccc(OC)cc2OC)c1,.,.,3.0,.,.
COc1cc(C=NNc2nc3ccccc3s2)ccc1O,.,.,-3.7,.,.
O=C(NN1C(=O)/C(=C/C=C/c2ccco2)SC1=S)c1ccccc1O,2.6,-0.4,2.8,-23.9,58.3*
CN(C(=O)COc1ccccc1)C1CCS(=O)(=O)C1 (stereo unspecified),-0.2,-0.3,-11.7,-13.1,-0.9
CN(C)CCCN(C(=O)c1ccc(S(=O)(=O)N2CCc3ccccc32)cc1)c1nc2ccc(F)cc2s1,-7.2,i,46.0*!,-21.8,-7.8
O=C(Nc1nc(-c2ccccn2)cs1)c1ccc(S(=O)(=O)N2CCOCC2)cc1,.,.,114.5*,.,.
Sc1oc(-c2ccccc2)cc1C=Nc1ccccc1,-0.8,-0.6,40.8*,-23.6,0.8
c1cnc2c(OCc3cn4cccnc4n3)cccc2c1,-6.7,-0.6,43.2*,-24.1,-3.8
CCOC(=O)[C@]12Cc3c(cc(OC)c(OC)c3OC)[C@H]1N(C1CCCCC1)C(=O)c1ccccc12,31.7*,.,.,.,.
O=C(CC1CCCCN1S(=O)(=O)c1ccc(F)cc1)Nc1ccc(Br)cc1 (stereo unspecified),.,.,13.0,.,.
CNC(=O)C1Cc2ccccc2N1C(=O)CCC1CCCC1 (stereo unspecified),.,.,-15.0,.,.
COc1ccccc1NC(=O)Cn1cnc2c(oc3nc4c(cc32)CCCC4)c1=O,7.1,-0.3,-4.8,-21.8,25.1*
Cc1cc(C)c(C(=O)NCCCN2CCN(c3ccccc3)CC2)c(C)c1,.,.,-8.0,.,.
Cc1ccccc1-c1noc(CC2CCCN(C(=O)Cc3cccc(C(F)(F)F)c3)C2)n1 (stereo unspecified),.,.,-3.0,.,.
Cc1ccc(N2CC(NC(=O)NCCCn3ccnc3)CC2=O)cc1C (stereo unspecified),.,.,51.0*,.,.
CCOC(=O)N1CCN(S(=O)(=O)c2ccc(C(=O)Nc3nc(-c4ccc(OC)c(OC)c4)cs3)cc2)CC1,.,.,-8.0,.,.
CCC(C(=O)Nc1nc(-c2ccccn2)cs1)c1ccccc1 (stereo unspecified),.,.,100.2*,.,.
Cc1[nH]c2ccccc2c1C(=O)COC(=O)c1ccc([N+](=O)[O-])s1,-2.0,i,44.6*,-41.0,-5.7
CC(=O)NC(c1ccco1)c1cc(F)c2cccnc2c1O (stereo unspecified),1.5,i,72.9*,1.3,-4.1
O=C(Cc1csc(Nc2cccc(Cl)c2)n1)NCCc1c[nH]c2ccccc12,.,.,36.0*,.,.
O=S(=O)(Nc1c(S(=O)(=O)c2ccccc2)c2nc3ccccc3nc2n1C1CCCCC1)c1ccccc1,-4.9,-0.4,73.3*,-0.8,-0.3
Cc1ccc2c(c1)c(-c1ccccc1)c(-c1ccccc1)n2CC(O)Cn1cnc(-c2ccccc2)c1-c1ccccc1 (stereo unspecified),.,.,-15.0,.,.
COc1ccc(C)cc1Nc1n[n+](-c2ccccc2)c(-c2c(Cl)cccc2Cl)s1,-1.5,.,38.8*,.,.
SMILES,PrPC TRFRET,Vc quorum ag,PriA SSB inh,PrP 5UTR inh,FadD28 FP inh
Cc1ccc(N2CC(NC(=O)C(c3ccccc3)c3ccccc3)CC2=O)cc1C (stereo unspecified),.,.,-8.0,.,.
CCOc1ccc2nc3cc(N=Nc4ccc(N)nc4N)ccc3c(N)c2c1,.,2.0,35.5,-13.5,24.6*
CC(C)=C(NC(=O)c1ccccc1)C(=O)NC(Cc1ccccc1)C(=O)O (stereo unspecified),-0.5,15.4*,-14.3,10.7,-1.6
O=S(=O)(NCC(c1cccs1)N1CCc2ccccc21)c1ccccc1 (stereo unspecified),.,.,-4.0,.,.
Nn1cnc2c(cnn2-c2ccc(F)cc2)c1=O,.,.,6.0,.,.
O=C1/C(=C/c2cccc(F)c2)Oc2c1ccc1c2CN(Cc2ccccn2)CO1,.,.,97.0*,.,.
O=[N+]([O-])c1ccc(N2CCCCC2)cc1N1CCOCC1,-18.4,-1.9,26.8,-3.5,-1.1
C#CCn1c(=NC(=O)c2cc3cc([N+](=O)[O-])ccc3s2)sc2cccc(OC)c21,.,.,-9.0,.,.
Oc1ccc(COc2cccc3cccnc23)c2cccnc12,.,.,32.4,.,.
CCOC(=O)[C@]12Cc3cc(C)ccc3[C@H]1N(C1CCCCC1)C(=O)c1ccccc12,38.4*,.,.,.,.
CCCCCCCSc1cc(OC)c(CCN(C)C)cc1OC,-4.9,-0.5,49.5*,0.0,-3.7
N#Cc1ccc(Cl)cc1NC(=O)c1cccn(Cc2cccc(F)c2)c1=O,.,.,-5.0,.,.
CNc1ccc2nc3ccccc3[n+](C)c2c1,-87.8,i,-14.7,-31.9,57.4*
COc1ccc(OC)c2[nH]c(C(=O)NN=Cc3ccccc3O)cc12,.,.,4.2,.,.
CNS(=O)(=O)c1ccc(NC(=O)Cc2cccs2)cc1,.,.,45.0*!,.,.
N#CC1=C(N)SC(N)=C(C#N)C1c1c(Cl)cccc1Cl,41.1*,-3.8,-17.0,-9.8,-5.5
CC(C)COCc1ccc(O)c2ncccc12,-2.2,-0.7,84.3*,17.1,-2.4
N#CC1=C(N)Oc2n[nH]c(-c3ccccn3)c2C1c1c(F)cccc1Cl (stereo unspecified),-5.4,-0.8,41.6*,-8.4,-1.5
COc1cccc2sc(N(CCCn3ccnc3)C(=O)c3ccco3)nc12,.,.,56.9*,.,.
S=C1Cc2ccccc2N1,40.8*,-0.5,25.4,-0.3,-0.3
COCCn1nc(C(F)(F)F)n(C)c1=O,.,.,-10.0,.,.
NCc1nc(CS(=O)(=O)c2ccccc2)no1,.,.,-2.0,.,.
CC(C)NC(=O)Nc1nc2c(s1)CCCC2,.,.,29.0,.,.
Cc1cccc(N2CCN(C(=O)c3ccncc3)CC2)c1C,5.9,i,-11.8,-26.8,-2.4
O=C(CC1CCCC1)NCCn1ncc2c(N3CCN(c4ncccn4)CC3)ncnc21,.,.,-12.0,.,.
SMILES,PrPC TRFRET,Vc quorum ag,PriA SSB inh,PrP 5UTR inh,FadD28 FP inh
Nc1nn2c(-c3ccccn3)nnc2s1,.,.,59.6*,.,.
COc1ccc(C(=O)NNC(=O)CSc2ccccc2)cc1,4.1,-0.1,-2.1,-16.2,-2.8
O=[N+]([O-])c1cc([N+](=O)[O-])c2cccnc2c1Cl,.,.,81.0*,.,.
O=S(=O)(NCCNc1cc(Nc2ccccn2)ncn1)c1ccccc1C(F)(F)F,.,.,7.0,.,.
CCCNC(=O)CSc1nc(C)c(C)c(=O)[nH]1,.,.,-2.0,.,.
O=C(Cc1ccccc1Cl)NC1CCN(c2nccs2)CC1,.,.,-8.0,.,.
CCOC(=O)c1c(-c2ccc(C)o2)csc1NC(=O)CSc1nnc2sc3ccccc3n12,.,.,-9.0,.,.
CCOC(=O)Cn1c(C2CC(=O)N(c3cc(Cl)ccc3OC)C2)nc2ccccc21 (stereo unspecified),.,.,-10.0,.,.
CCCn1c(=O)c(C(=O)Nc2cccc(C)c2)c(O)c2ccccc21,-6.8,-0.5,3.2,-20.2,0.6
CCCn1nc(-c2ccco2)c2sc(N3CCCC3)nc2c1=O,.,.,0.0,.,.
